Test results taken from PubChem BioAssay (NCATS).
Inconclusive results are not listed. A call without a number means that no potency is given here. Activity calls are given as the source filed them. The call rests on the fitted dose curve; in most records, active means well fitted curve in the direction sought with a large enough effect; inconclusive means small, poorly fitted or top-dose-only effect, or another doubt; inactive means no such curve, though single readings can be large; an effect the other way counts as inactive or inconclusive.

What was measured:
[1] = target: Aldehyde dehydrogenase, mitochondrial (Homo sapiens) (UniProt P05091); experiment: qHTS for Inhibitors of the Aldehyde Dehydrogenase Family (ALDH2) Primary screen (AID 2061308); further: nearly all actives have a fitted effect of over 55% in size
[2] = target: Retinaldehyde dehydrogenase 3 (Homo sapiens) (UniProt P47895); experiment: qHTS for Inhibitors of the Aldehyde Dehydrogenase Family (ALDH1A3) Primary screen (AID 2061315)

| SMILES | Potency [1] | Potency [2] |
| --- | --- | --- |
| Cc1ccc(-c2cc(C(=O)Nc3ccc(S(=O)(=O)Nc4ccc(C#N)cc4)cc3)c3ccccc3n2)cc1C | inactive | inactive |
| O=C1CCCC2=C1C(c1ccc(Cl)cc1)N=C(Nc1nc3ccccc3o1)N2 (stereo not given) | inactive | inactive |
| CC(=O)Nc1sc2c(c1C(O)c1nc3ccccc3s1)CCN(C(C)C)C2 (stereo not given) | inactive | inactive |
| C(#Cc1cccs1)c1cccnc1 | inactive | inactive |
| Cc1ccc(S(=O)(=O)Nc2cnccc2C(=O)Nc2nc(-c3cccc(Cl)c3)cs2)cc1 | inactive | inactive |
| Cc1ccc(S(=O)(=O)Nc2ccccc2N2CCCCC2)s1 | inactive | inactive |
| CN(C)c1cccc(-c2nc(N3CCC(C(N)=O)CC3)ncc2F)c1 | inactive | inactive |
| Cc1cc(NS(=O)(=O)CCNC(=O)Cc2ccc(Cl)c(Cl)c2)no1 | inactive | inactive |
| COc1ccc(C2Nc3ccccc3C(=O)N2Cc2cccc(Cl)c2)cc1COc1ccc(NC(C)=O)cc1 (stereo not given) | inactive | inactive |
| Cc1cccc(S(=O)(=O)Nc2cnccc2C(=O)Nc2nc(-c3ccccc3)cs2)c1 | inactive | inactive |
| O=C(Cc1ccc(Cl)c(Cl)c1)Nc1ccc(S(=O)(=O)Nc2ccccc2)cc1 | inactive | inactive |
| c1ccc(-c2nc(NCc3ccc(-c4cccnc4)cc3)c3ccccc3n2)cc1 | inactive | inactive |
| Cc1ccccc1CSc1nc2ncc(Br)cc2[nH]1 | inactive | inactive |
| COc1ccc(CCNC(=O)Cn2nc(-c3ccc(C)cc3)ccc2=O)cc1OC | inactive | inactive |
| NC(=O)c1cccc(-c2noc(-c3ccccc3C(F)(F)F)n2)c1 | inactive | inactive |
| O=C(Nc1nnc(-c2ccncc2)s1)NC12CC3CC(CC(C3)C1)C2 | inactive | inactive |
| COc1ccc(C2=Nn3c(nnc3-c3ccccc3C(F)(F)F)SC2)cc1OC1CCOC1 (stereo not given) | inactive | inactive |
| O=S(=O)(c1ccccc1)N1CCN(c2nc(C3CC3)nc3ccccc23)CC1 | inactive | inactive |
| CCCN(C)c1ncnc2ccc(-c3ccc4c(c3)OCO4)cc12 | inactive | inactive |
| Cc1cc(C)nc(NC(=S)N2CCN(c3ccc(F)cc3F)CC2)c1 | inactive | inactive |
| Cc1cc(N[S+](=O)([O-])c2ccc(NC(=O)Cc3ccc4c(c3)CCCC4)cc2)no1 | inactive | inactive |
| CCOC(=O)c1csc(-n2nc(-c3ccc(F)c(F)c3)c(Cc3ccc(S(N)(=O)=O)cc3)c2N)n1 | inactive | inactive |

| SMILES | Potency [1] | Potency [2] |
| --- | --- | --- |
| Cc1nnc(-c2cnn(C)c2N)n1CCCn1cccc1 | inactive | inactive |
| CCNc1nc(C#N)nc2c1ncn2-c1cc(F)cc(F)c1 | inactive | inactive |
| Cc1cc(C)nc(NC(=S)N2CCN(c3ccc(C(F)(F)F)cc3Cl)CC2)c1 | inactive | inactive |
| C=C1C(=O)O[C@@H]2/C=C(\CO)CC/C=C(\CO)[C@H](OC(C)=O)C(OC(=O)C(C)CC)C12 (stereo not given in full) | inactive | inactive |
| Cc1ccc(CN(C)c2ncnc3ccc(-c4ccc(C(=O)O)o4)cc23)o1 | inactive | inactive |
| O=C1c2ccccc2C(=O)N1c1cncc2ccccc12 | inactive | inactive |
| Cc1cc2c(s1)c1cnn(Cc3c(F)c(F)cc(F)c3F)c(=O)c1n2C | inactive | inactive |
| COc1cc(O)c(C(CC(=O)N2CCCC(C(=O)c3ccccc3)C2)c2ccc3c(c2)OCO3)c(OC)c1 (stereo not given) | inactive | inactive |
| CCOC(=O)c1ccc(NC(=O)CN2CCCCC2)cc1 | inactive | inactive |
| COc1c(Cl)cccc1NC(=O)c1c(NC(=O)Cc2ccccc2)sc2c1CCCC2 | inactive | inactive |
| C/C(=C\c1ccsc1)C1Nc2cccc3cccc(c23)N1 | inactive | inactive |
| Cc1ccc(S(=O)(=O)NCCC(=O)Nc2nc(-c3ccccc3)cs2)cc1 | inactive | inactive |
| N#Cc1ccc(C[C@@H](NS(=O)(=O)c2ccc(C(=O)O)cc2)C(=O)O)cc1 | inactive | inactive |
| COC(=O)C1=CO[C@@H](O[C@@H]2O[C@H](CO)[C@@H](O)[C@H](O)[C@H]2O)C2C1C(=O)C[C@H]2C (stereo not given in full) | inactive | inactive |
| O=C(O)c1ccc(O)c2ncc(N3CCCN(CCCc4ccncc4)CC3)cc12 | inactive | inactive |
| Clc1ccc2ncc(-c3cccc(NC4CCNCC4)n3)n2c1 | inactive | inactive |
| CC1=C(C(=O)Nc2ccccc2Cl)C(c2ccccc2Br)N=C(Nc2nc3ccccc3o2)N1 (stereo not given) | inactive | inactive |
| COc1ccc(C2Nc3ccccc3C(=O)N2Cc2ccccc2OC)cc1COc1c(C)cc(NC(C)=O)cc1C (stereo not given) | inactive | inactive |
| O=C(CSc1ccccc1)Nc1nnc(COc2ccc(Cl)cc2)s1 | inactive | inactive |
| O=C(Nc1ccc(Cl)c(Cl)c1)Nc1nnc(-c2cccnc2)s1 | inactive | inactive |
| Cc1cc(C(=O)Nc2ccc(NC(=O)Cc3ccc(Cl)c(Cl)c3)cc2)no1 | inactive | inactive |
| Cc1cc(C)nc(NC(=S)N2CCN(c3ccc4cnccc4c3)CC2)c1 | inactive | inactive |

| SMILES | Potency [1] | Potency [2] |
| --- | --- | --- |
| Cc1cc(NC(=O)Nc2nnc(-c3ccncc3)s2)ccc1Cl | inactive | inactive |
| Cc1cc(NS(=O)(=O)c2ccc(NC(=O)Cc3cccc4ccccc34)cc2)no1 | inactive | inactive |
| Cc1cccc(-n2cnc3cc(C(=O)N4CCCC(C(F)(F)F)C4)ccc32)c1 (stereo not given) | inactive | inactive |
| N#Cc1nc(Nc2cccc(-c3ccccc3)c2)nc(NC2CCCC2)n1 | inactive | inactive |
| CN(CC(=O)Nc1ccc(N2CCOCC2)cc1)Cc1ccccc1O | inactive | inactive |
| O=C(Nc1ccc(Cl)cc1)Nc1nnc(-c2ccncc2)s1 | inactive | inactive |
| N#Cc1ccccc1S(=O)(=O)N1CCN(S(=O)(=O)c2ccc3c(c2)OCCO3)CC1 | inactive | inactive |
| COc1cc(OC)cc(-c2nnc3n2N=C(c2ccc(OC)cc2OC)CS3)c1 | inactive | inactive |
| Cc1cccc(-n2cnc3cc(C(=O)N4CCC(C(F)(F)F)CC4)ccc32)c1 | inactive | inactive |
| c1cncc(CNc2ncnc3ccc(-c4ccco4)cc23)c1 | inactive | inactive |
| CN(C)CCCN1CCCN(C(=O)c2cccc(-c3cc(O)c4ncccc4c3)c2)C1 | inactive | inactive |
| Cc1cc2c(s1)c1cnn(Cc3c(F)cccc3Cl)c(=O)c1n2C | inactive | inactive |
| Cc1noc(-c2sc3c(c2-c2nc4ccccc4s2)CCNC3)n1 | inactive | inactive |
| Cc1ccc(-c2nn3c(C)nnc3s2)cc1NC(=O)c1ccc(-c2cccc(Cl)c2)o1 | inactive | inactive |
| COc1cc(O)c(C(CC(=O)N2CCC[C@@H](C)C2)c2ccc3c(c2)OCO3)c(OC)c1 (stereo not given in full) | inactive | inactive |
| C=CC(C)(C)C12CC3C(=O)N4C(CC5(C(C)(C)C=C)c6ccccc6NC45)C(=O)N3C1Nc1ccccc12 (stereo not given) | inactive | inactive |
| O=C(CNC(=O)c1ccncc1)OC(C(=O)Nc1cc(C(F)(F)F)ccc1Cl)c1ccccc1 (stereo not given) | inactive | inactive |
| Cc1ccc(-c2csc(NC(=O)c3ccncc3NS(=O)(=O)c3ccc(C)cc3)n2)cc1 | inactive | inactive |
| COc1cc(F)c(S(=O)(=O)N2CCCN(S(=O)(=O)c3ccc4c(c3)OCCO4)CC2)c(F)c1 | inactive | inactive |
| Cc1ccc(OCCn2c(CCNC(=O)c3ccc(Cl)cc3)nc3ccccc32)cc1 | inactive | inactive |
| Cc1ccnc(NC(=S)N2CCN(c3ncc(C(F)(F)F)cc3Cl)CC2)c1 | inactive | inactive |
| O=C1c2ccccc2C(=O)N1Cc1ccccc1 | inactive | inactive |

| SMILES | Potency [1] | Potency [2] |
| --- | --- | --- |
| Cc1cc2c(s1)c1cnn(Cc3cccc([N+](=O)[O-])c3)c(=O)c1n2C | inactive | inactive |
| COc1cc2nc(Nc3ccccc3)nc(NC3CC3)c2cc1OC | inactive | inactive |
| Cc1cccc(CNc2ccnc(-c3ccccc3C(F)(F)F)n2)c1 | inactive | inactive |
| C/C=C/C=C/C=C/C(=O)O[C@@H]1C=C(CO)[C@](O)(CO)[C@@]2(C)CCCC(C)(C)[C@H]12 | inactive | inactive |
| O=C(O)c1ccc(-c2ccc3ncnc(NCC4CCCO4)c3c2)o1 (stereo not given) | inactive | inactive |
| O=C(c1c(F)cccc1F)N1CCN(S(=O)(=O)c2ccc3c(c2)OCCO3)CC1 | inactive | inactive |
| Cc1ccsc1CN(C)c1ncnc2ccc(-c3ccc([C@@H](C)O)o3)cc12 | inactive | inactive |
| Cc1ccccc1NC(=O)CN1C(=O)N/C(=C\c2cccn2-c2cccc(C(=O)O)c2)C1=O | inactive | inactive |
| O=[S+]([O-])(c1c(F)cccc1F)N1CCN([S+](=O)([O-])c2cccc3nonc23)CC1 | inactive | inactive |
| O=C(NC(c1ccco1)c1cc(Cl)c2cccnc2c1O)c1ccccc1 (stereo not given) | inactive | inactive |
| COc1cc(-c2csc(N3CCC(C(N)=O)CC3)n2)cc(OC)c1OC | inactive | inactive |
| C[C@@H]1CC[C@]2(C(=O)O[C@@H]3O[C@H](CO)[C@@H](O)[C@H](O)[C@H]3O)CC[C@]3(C)C(=CCC4[C@@]5(C)C[C@@H](O)[C@H](O)[C@](C)(C(=O)O)C5CC[C@]43C)[C@@H]2[C@]1(C)O (stereo not given in full) | inactive | inactive |
| Cc1c(P(=S)(c2ccccc2)c2ccccc2)[n+]2ccccc2n1CC(=O)c1ccccc1 | inactive | inactive |
| O=C(OCC#CCSc1nnc(-c2cccc3ccccc23)o1)c1sc(Cl)c(Cl)c1Cl | inactive | inactive |
| NC(=O)C1CCN(c2nc(-c3cccc(C(F)(F)F)c3)cs2)CC1 | inactive | inactive |
| CCS(=O)(=O)N1CCC(C(=O)Nc2ccc(S(=O)(=O)Nc3nccs3)cc2)CC1 | inactive | inactive |
| CCCn1c(C)nc2c(N(CCOC)CCOC)nc(C)nc21 | inactive | inactive |
| CCCn1c(C)nc2c(NCCCCN(C)C)nc(C)nc21 | inactive | inactive |
| CCN(CC)CCCC(C)n1c(-c2ccccc2)nc2c(NCCOC)nc(C)nc21 (stereo not given) | inactive | inactive |
